This is a sample that favours compounds with a hit; in the whole collection about 2.6% have one here.
TPT1 inh: Candida albicans TPT1 enzyme inhibitors, primary screen, biochemical, fluorescence polarization | tRNA 2'-phosphotransferase TPT1 (Candida albicans SC5314) | recombinant caTPT1, FP RNA substrate dephosphorylation | inhibition, % at 5 µM | 300,000 tested, 0.81% active | AID 1962, 2009;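 active = inhibition above the mean of all tested compounds plus 3 SD, set per screening campaign, cut at about 24% in these data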
CRFBP-R2 agonist: agonists of CRF-BP/CRF-R2 complex, primary screen, cell-based, HEK293, calcium dye fluorescence, uHTS | calcium dye fluorescence (FLIPR); percent of saturating CRF peptide response | activation, % at 13.2 µM | 350,000 tested, 0.46% active;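 active = activation of at least 50%, plus an integration ratio under a set limit after plate pattern correction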
IDE inh: human IDE inhibitors in live cells, primary screen, fluorescence polarization, HEK cells, FAbetaB substrate; Insulin-degrading enzyme (Homo sapiens), P14735; FAbetaB cleavage; inhibition, % at 5.59 µM; 320,000 tested, 0.41% active; AID 434962, 2010;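 active = percent inhibition above the average of all tested compounds plus 3 SD, set per screening campaign, cut at about 16% in these data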;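 note: IDE supplied by intact live HEK cells; FP after avidin binding of uncleaved biotin substrate so inhibition keeps polarization high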
IDE act: human IDE activators in live cells, primary screen, fluorescence polarization, HEK cells, FAbeta-B substrate. Insulin-degrading enzyme (Homo sapiens), P14735. FAbeta-B cleavage; 0% vehicle, 100% cell-free pure enzyme wells. activation, % at 5.96 µM. 340,000 tested, 0.073% active;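 active = activation above the mean of all tested compounds plus 3 SD, set per screening campaign, cut at about 17% in these data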
Myeloid diff MLP: induction of myeloid progenitor differentiation, primary screen, cell-based, flow cytometry, MLPCN library. ER-HoxA9 myeloid progenitors, lysozyme-GFP differentiation. calls only at 10 µM. 360,000 tested, 1% active. AID 624256, 2012;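 active = normalized GFP-positive differentiation at or above the plate's own cutoff, the solvent-only control mean plus 3 SD; inconclusive = no clear call, values can overlap the other calls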;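 note: cells exposed to compound for four days before flow analysis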
CRFBP-R2 block: antagonists of CRF-BP/CRF-R2 complex, primary screen, cell-based, HEK293, calcium dye fluorescence, uHTS; CRF-induced calcium fluorescence; inhibition, % at 11.8 µM; 350,000 tested, 0.59% active; AID 588475, 2011;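 active = inhibition of the ligand-induced calcium signal above about 50% at the single tested concentration, limit read from the data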
A number is an active result; 0 = inactive; ? = inconclusive; - = no result shown; + = active, no number.

SMILES	TPT1 inh	CRFBP-R2 agonist	IDE inh	IDE act	Myeloid diff MLP	CRFBP-R2 block
O=C(CSc1nc2ccccc2[nH]1)NCc1ccc(F)cc1	0	0	0	0	0	0
COc1cccc(C2c3[nH]c4ccccc4c3C[C@H]3C(=O)N(CCCCCO)CC(=O)N23)c1 (some centres undefined)	0	0	0	0	0	0
Cc1cccc(N=Nc2c(C)c(C#N)c(O)[nH]c2=O)c1	0	0	0	0	0	0
Cn1nccc1C(=O)Nc1sc2c(c1C#N)CCCC2	0	0	0	0	0	0
Cc1cc(/C=C2\SC(N)=NC2=O)c(C)n1-c1ccc(F)cc1	0	0	0	0	0	0
N=c1n(Cc2ccccc2)c2ccccc2n1CC(O)c1ccco1 (centres undefined)	0	0	0	0	+	0
COC(=O)/C=c1/s/c(=C(\C#N)C(=O)NCc2ccco2)n(-c2ccccc2)c1=O	0	0	0	0	0	78
CCCCSc1nnc([C@@H](NC(=O)OC(C)(C)C)C(C)C)o1	0	0	0	0	0	0
CCOCCCNC(=O)c1ccc(-n2c(=S)[nH]c3ccccc3c2=O)cc1	0	0	0	0	0	0
O=S(=O)(NCc1ccc(F)cc1)c1ccc(Br)cc1Br	-	0	0	0	0	0
Cc1ccc(F)cc1NC(=O)C1CC(=O)N(Cc2ccccc2)C1 (centres undefined)	-	0	-	-	0	0
O=S(=O)(NCc1ccco1)c1ccccc1Br	0	0	0	0	0	0
CC1=NOC(=O)/C1=C\c1ccc(-c2ccccc2Br)o1	-	50.7	-	0	0	0
O=c1c(O)c(-c2ccccc2)oc2ccccc12	-	0	-	0	0	0
COc1ccc(NC(=O)N2CCN(c3nc(-c4cccc(OC)c4)cs3)CC2)cc1	0	0	0	0	+	0
O=C(Nc1ccnn1C1CCN(Cc2cccc(OCCO)c2)CC1)c1cccc(F)c1	0	0	0	0	0	0
CCCCNS(=O)(=O)c1cccc(NC(=O)[C@@H]2O[C@H](CO)[C@H](O)[C@H](O)[C@H]2O)c1	-	-	-	-	0	-
Cc1ccc(Cl)cc1N(CC(=O)N1CCOCC1)S(C)(=O)=O	0	0	0	0	0	73.7
CN1CCN(c2ccc(NS(=O)(=O)c3ccc(Cl)cc3)cn2)CC1	0	0	0	0	+	0
CC(C)n1cnc2c(Nc3cccc(Cl)c3)nc(NCCCO)nc21	0	0	0	0	+	0
CC(C)(CNC(=O)c1ccc(Br)o1)CNC(=O)c1ccc(Br)o1	-	0	-	0	0	76.4
N#C/C(=N\Nc1cccc(Cl)c1)C(=O)c1ccccc1	0	57.6	0	0	0	0
COc1c(Cl)cc(-c2noc(C)c2C(=O)NCc2ccc3c(c2)OCO3)cc1Cl	0	70.6	0	0	0	0
Cc1cc(S(=O)(=O)N2CCN=C2c2ccccc2)c(Cl)cc1Cl	0	0	0	0	0	0
COC(=O)N/N=C/c1cc(Cl)cc(Cl)c1OCc1ccc(F)cc1	0	0	0	0	0	0
SMILES	TPT1 inh	CRFBP-R2 agonist	IDE inh	IDE act	Myeloid diff MLP	CRFBP-R2 block
Cc1c(NC(=S)/C=C2\N(C)c3ccccc3C2(C)C)c(=O)n(-c2ccccc2)n1C	0	0	0	0	+	0
CCOC(=O)c1c(N)sc(C(=O)N2CCCCC2)c1C	0	0	0	0	0	60.8
O=C1CCCC2=C1C(c1ccc(Br)cc1)c1c([nH]c(=S)[nH]c1=O)N2 (centres undefined)	0	0	0	0	0	0
CCC1CCCCN1Cc1ccc(OC)c(C)c1 (centres undefined)	0	65.0	0	0	0	0
Cc1cc(C)c2nc3nc(C)c(C)cc3c(N)c2c1	-	70.6	-	0	+	111.0
CC1CCN(c2ccc3nnc(CCC(=O)N4CCCCC4)n3n2)CC1	0	0	0	0	?	0
O=C1Nc2ccccc2N(O)N1c1cc(-c2cccc(Cl)c2)no1	0	0	0	0	0	50.1
CC1Sc2ccc(S(=O)(=O)N3CCC(C(=O)NCC(C)c4ccccc4)CC3)cc2NC1=O (centres undefined)	0	0	0	0	0	52.6
O=C(O)c1ccc(COc2ccccc2C=C2C(=O)c3ccccc3C2=O)cc1	0	0	0	0	+	81
CCC(=O)Oc1ccc(NC(=O)c2ccc(S(=O)(=O)N3CCCC3)cc2)cc1	-	0	-	-	0	0
CN1Cc2c(N3CCOCC3)nc(SCc3ccccc3)c(C#N)c2CC1(C)C	0	64.0	0	0	0	0
CCCn1cc(S(=O)(=O)c2ccccc2)c(=O)c2cc(OCC)ccc21	0	0	0	0	?	74.6
CC1(c2ccc3c(c2)OCCO3)NC(=O)N(CC(=O)Nc2ccccc2SCC#N)C1=O (centres undefined)	-	0	0	0	+	0
O=C(Oc1cc(=O)n2ccccc2n1)c1ccccc1	0	0	0	0	0	0
C/C(=N\NC(=O)COc1ccc([N+](=O)[O-])cc1)c1ccco1	-	0	0	0	0	0
O=C(NCCc1ccc(Cl)cc1)C1CCCN1C(=O)Nc1ccc(F)cc1 (centres undefined)	0	0	0	0	0	0
COc1ccc(NC(=O)Cn2nnc(C(=O)Nc3ccc(F)c(Cl)c3)c2N)cc1	0	0	0	0	0	0
CC(C)CN(C(=O)c1cc(Cl)nc2ccccc12)C1CCS(=O)(=O)C1 (centres undefined)	-	0	-	0	0	0
Cc1ccc(/C=C/C(=O)N2CCCN(C(=O)/C=C/c3ccc(C)cc3)CC2)cc1	0	0	0	0	-	0
CCOc1ccc(OCCC(=O)N(CCOC)c2c(N)n(Cc3ccccc3)c(=O)[nH]c2=O)cc1	-	0	-	0	0	0
O=C(COC(=O)c1cnccn1)c1ccc(OC(=O)c2ccccc2)cc1	0	0	0	0	0	0
COc1ccc(C(=O)NC(=S)NNC(=O)c2ccccc2O)cc1	0	58.7	0	0	0	0
CN(Cc1ccccc1)C(=O)c1ccc2c(c1)OCO2	0	0	0	0	0	0
Cc1[nH]n(-c2ccccc2)c(=O)c1CCOC(=O)c1cccc(C(F)(F)F)c1	0	0	0	0	0	0
O=C(Cn1c(C(F)(F)F)nc2ccccc21)N=Nc1c(O)[nH]c2ccc(Br)cc12	0	0	0	0	0	0
O=C(O)c1ccc(Cl)c(NC(=S)NC(=O)c2cccc(COc3ccccc3)c2)c1	0	0	0	0	0	52.0
COc1ccc(Nc2ccccc2)c(C)c1	0	0	0	0	0	50.3

Source: PubChem
